Experimental data: ChEMBL document CHEMBL1157539, “Thousands of chemical starting points for antimalarial lead identification” (Nature, 2010)

What was measured:
Assay type in all cases: functional
Plasmodium falciparum [1] = assay: GSK_TCMDC: Inhibition of Plasmodium falciparum 3D7 in whole red blood cells, using parasite LDH activity as an index of growth. Test compounds present at 2uM
Plasmodium falciparum [2] = assay: GSK_TCMDC: Inhibition of Plasmodium falciparum Dd2 in whole red blood cells, using parasite LDH activity as an index of growth. Test compounds present at 2uM
HepG2 = assay: GSK_TCMDC: Percent inhibition of human HepG2 cell line. Test compounds present at 10uM.

SMILES | Inhibition (Plasmodium falciparum [1]) [%] | Inhibition (Plasmodium falciparum [2]) [%] | Inhibition (HepG2) [%]
CC1CN(Cc2ccc(C#N)cc2)CCN1c1ccc(NC(=O)c2cccs2)cc1.O=C(O)C(F)(F)F (stereo not given) | 93 | 89 | 8
Cc1ccc(Cn2cnc3cc(C(=O)Nc4ccc(-c5ccc(CN(C)C)cc5)cc4)ccc3c2=O)o1 | 82 | 12 | 43
CCc1c(CCNCCCCCCNCc2ccc3c(c2CC)OCO3)ccc(OC)c1OC.Cl | 100 | 19 | 38
Cl.O=C(Nc1ccc(Cl)c(Cl)c1)N1CCc2cc3nccc(N4CCN5CCC[C@H]5C4)c3cc21 | 100 | 75 | 2
Cc1cccc2nc(-c3cccc(-c4cccc(CNCCc5cccn5C)c4)c3)[nH]c12.O=C(O)C(F)(F)F | 91 | 49 | 4
O=C(NCCCCCN1CCC(c2c[nH]c3ccccc23)C1)Nc1ccc(Cl)c(Cl)c1 (stereo not given) | 95 | 19 | 28
O=C(CCC1CCCC1)N(Cc1ccc(-c2ccc(CNCCc3ccccc3)cc2)cc1)C1CCCNC1.O=C(O)C(F)(F)F (stereo not given) | 90 | 71 | 99
Cc1c(C)n(Cc2ccccc2)c2ncnc(OC3CCN(CC(=O)NCC4CC4)CC3)c12 | 92 | 79 | 17
Cc1nnsc1C(=O)Nc1cccc(-c2cccc(-c3nc4cc(F)ccc4[nH]3)c2)c1 | 100 | 45 | 35
Cc1cccc2nc(-c3ccc(-c4cccc(CNCc5cnn(-c6ccccc6)n5)c4)s3)[nH]c12.O=C(O)C(F)(F)F | 98 | 58 | 40
